Most compounds without a hit are left out; they make up all but 2.4% or so of the library.
PKM2 act – activators of human pyruvate kinase M2 | 260,000 tested, 0.34% active | P14618 | AID 1631 | purified PKM2, Kinase-Glo ATP luminescence, activation; response scale: 0% is enzyme alone, no compound | Potency, µM (doses to about 57.5 µM), without a hit: at the highest dose activation, actives largely listed as activators; note: % is set by controls: 0 for no effect and ±100 for the full control effect; nearly all actives have a fitted effect of over 55% in size
Target sequence (P14618 whole entry, looked up): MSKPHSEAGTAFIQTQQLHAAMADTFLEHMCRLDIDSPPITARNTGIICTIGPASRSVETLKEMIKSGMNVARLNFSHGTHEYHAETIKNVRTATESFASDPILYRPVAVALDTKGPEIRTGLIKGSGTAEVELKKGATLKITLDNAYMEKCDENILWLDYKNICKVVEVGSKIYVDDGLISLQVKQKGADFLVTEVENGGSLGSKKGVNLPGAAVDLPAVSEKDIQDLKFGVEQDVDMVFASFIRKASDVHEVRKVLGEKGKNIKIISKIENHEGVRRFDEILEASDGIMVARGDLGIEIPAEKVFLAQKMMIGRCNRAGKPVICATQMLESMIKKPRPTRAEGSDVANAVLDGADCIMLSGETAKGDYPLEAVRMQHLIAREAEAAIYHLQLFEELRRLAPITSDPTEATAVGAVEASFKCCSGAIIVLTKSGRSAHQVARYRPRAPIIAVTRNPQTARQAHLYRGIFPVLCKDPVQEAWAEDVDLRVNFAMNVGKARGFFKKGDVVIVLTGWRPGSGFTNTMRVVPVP
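hPK-M2, >95% pure; 0.1 mM ADP / 0.5 mM PEP final; imidazole pH7.2 buffer w/ 7 mM MgCl2, 50 mM KCl; 1 h RT; Kinase-Glo lum. Intermediate enzyme activity for dual inhibitor/activator qHTS.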
Rango complex inh – Rango-importin beta binding inhibition; Q14974; Rango CFP/YFP FRET sensor + importin beta, 45 min; Potency, µM (top dose mostly 92.2 µM), for inactives: top-dose inhibition of complex formation; 340,000 tested, 0.031% active; calls by dose curve;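 note: 0% = DMSO wells and 100% = buffer wells lacking importin beta; nearly all actives have a fitted effect of over 15% in size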
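Inhibition scored from the CFP 486 nm/YFP 530 nm FRET ratio 45 min after adding 0.125 microM importin beta to 50 nM Rango biosensor preincubated 5 min with compound (room temperature, PBS with DTT, Tween-20, BSA). No-importin wells as positive control.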
Rango release inh – prevents RanGTP from dissociating the Rango-importin beta complex; Potency, µM (titrated, usually from 46.1 µM), inactives show at the highest dose activity change, negative = inhibition; 340,000 tested, 0.071% active; Biochemical FRET Rango-importin beta, RanGTP-induced dissociation; calls by dose curve; note: % of control where 0% means no effect; nearly all actives have a fitted effect of over 45% in size
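FRET read at 45 min, room temperature: inhibitors block the CFP/YFP signal rise when RanGTP (0.6 uM Ran, 2 mM GTP, 0.2 uM RCC1) frees Rango (0.1 uM) from importin beta (0.25 uM). Pre-read after 5 min compound exposure flags interference.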
ELG1 repair inh – blocks ELG1-dependent DNA repair in HEK293T cells; 330,000 tested, 2.3% active; HEK293T ELG1-luciferase reporter, luminescence, 16 h; DNA damage induced by 5-fluorouridine; Potency, µM (highest dose often 46.1 µM), for inactives: at the top dose activity change, negative = inhibition, actives largely listed as inhibitors; AID 504467; note: % is set by controls: 0 for no effect and ±100 for the full control effect; nearly all actives have a fitted effect of over 55% in size
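HEK293T cells expressing luciferase-tagged ELG1 (2,000/well) received 5-Fluorouridine plus compound or DMSO for 16 hr at 37 °C. Luciferase was read by ONE-Glo luminescence after 30 min at room temperature.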
Tb PGK inh – T. brucei PGK inhibition; PGK/GAPDH coupled, Kinase-Glo luminescence, 60 min; Potency, µM (titrated, usually from 57.5 µM), for the others: top-dose activity change, negative = inhibition, actives largely listed as inhibitors; 380,000 tested, 0.043% active; note: % is set by controls: 0 for no effect and ±100 for the full control effect; nearly all actives have a fitted effect of over 60% in size
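Luminescent ATP detection (Kinase-Glo Plus) follows a 60-minute room-temperature incubation, with wells lacking PGK as controls. Buffer: 100 mM TEA (pH 7.6), 5 mM MgCl2, 0.01% Tween-20. Coupling enzyme GAPDH (100 nM final) supplies unstable 1,3-BPG in-well.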
Tb PFK inh – T. brucei PFK enzyme inhibition. O15648. T. brucei PFK, ADP-Glo luminescence. Potency, µM (titrated, usually from 57.5 µM), for inactives: at the top dose activity, negative = inhibition, actives largely listed as inhibitors. 330,000 tested, 0.17% active. AID 485367;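 note: 0% = uninhibited 1x PFK enzyme wells and -100% = no-enzyme wells; nearly all actives have a fitted effect of over 60% in size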
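Luminescent ADP detection (ADP-Glo, two-step: ATP depletion then ADP-to-ATP conversion for luciferase) reported PFK activity after 45 min room-temperature reaction of 1.25 nM enzyme with 0.5 mM F6P and 0.1 mM ATP at pH 8.0.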
* = called active by the depositor; [ ] = remark or other dose. Unless noted, calls come from the whole dose curve; as a rule, active = well fitted curve in the direction sought with a large enough effect; inconclusive = small, poorly fitted or top-dose-only effect, or another doubt; inactive = no such curve, though single readings can be large; an effect the other way counts as inactive or inconclusive. Potency is the fitted concentration of half-maximal effect.

Screening COc1ccccc1C(CNc1ccc(S(=O)(=O)N2CCCC2)cc1[N+](=O)[O-])N(C)C (stereo not given) returned PKM2 act 0%, Rango complex inh -2%, Rango release inh 30%, ELG1 repair inh 12µM*, Tb PGK inh -5% and Tb PFK inh 8%.
Screening O=C(CCCn1c(=S)[nH]c2ccc(Br)cc2c1=O)N1CCN(c2ccccn2)CC1 returned PKM2 act 1%, Rango complex inh 1%, Rango release inh -12%, ELG1 repair inh 18µM*, Tb PGK inh inactive and Tb PFK inh 4%.
Screening C=CCn1c(SCC(=O)c2cccs2)nc2sc(CC)cc2c1=O returned PKM2 act 1%, Rango complex inh 3%, Rango release inh -6%, ELG1 repair inh 21µM*, Tb PGK inh -3% and Tb PFK inh -3%.
Screening FC(F)(F)c1ccc(/C=N/NC(=S)NC2CCCCC2)cc1 returned PKM2 act 1%, Rango complex inh 6%, Rango release inh 5%, ELG1 repair inh -19%, Tb PGK inh -4% and Tb PFK inh 6%.
`Nc1c(Cl)cnn(-c2ccccc2)c1=O` gave Rango complex inh 2%, Rango release inh 32% and Tb PGK inh -1%.
`Cc1ccc(C(=O)Nc2nc(-c3ccccn3)cs2)cc1S(=O)(=O)N1CCOCC1` gave Rango complex inh 0%, Rango release inh 11%, ELG1 repair inh -10%, Tb PGK inh -5% and Tb PFK inh -4%.
For COc1ccc(/C=N/NC(=O)c2ccn[nH]2)cc1COc1ccc([N+](=O)[O-])c(C)c1 the results were PKM2 act -4%, Rango complex inh 1%, Rango release inh 1%, ELG1 repair inh inconclusive, Tb PGK inh 4% and Tb PFK inh -7%.
O=C(Nc1ccc(-c2noc(CCc3ccccc3)n2)cc1)c1cccnc1 was read as PKM2 act 3%, Rango complex inh 0%, Rango release inh -24%, ELG1 repair inh 23µM*, Tb PGK inh 2% and Tb PFK inh -2%.
For CCC1CCCCN1S(=O)(=O)c1ccc(S(=O)(=O)N(Cc2ccccn2)CC2CCCO2)cc1 (stereo not given) the results were PKM2 act -1%, Rango complex inh -2%, Rango release inh 13%, ELG1 repair inh 18µM*, Tb PGK inh -7% and Tb PFK inh -6%.
Screening O=C(CC1CC2CCC1C2)N1CCN(S(=O)(=O)c2ccccc2[N+](=O)[O-])CC1 (stereo not given) returned Rango complex inh -3%, Rango release inh 13%, ELG1 repair inh -27%, Tb PGK inh inactive and Tb PFK inh -1%.
`COc1cccc(NC(=O)NC2(C(=O)N3CCN(C)CC3)CCCCC2)c1` gave PKM2 act 1%, Rango complex inh -2%, Rango release inh -3%, ELG1 repair inh 14%, Tb PGK inh -5% and Tb PFK inh 5%.
Cc1ccc(C)c(N(C)C(=O)C2CCN(c3ncnc4c3nc3n4CCCCC3)CC2)c1 was read as Tb PGK inh -7%.
Screening O=C1CC(O)(C(F)F)Oc2ccc3ccccc3c21 (stereo not given) returned PKM2 act 0%, Rango complex inh 0%, Rango release inh 0%, ELG1 repair inh 16µM*, Tb PGK inh -6% and Tb PFK inh 1%.
`COc1ccc(CCNc2ncnc3c2oc2ccccc23)cc1OC` gave PKM2 act 4%, Rango complex inh -2%, Rango release inh -7%, ELG1 repair inh 16µM*, Tb PGK inh inactive and Tb PFK inh 0%.
CCN=c1scc(C)n1/N=C/c1cc(Br)c(O)c(OC)c1 was read as PKM2 act -4%, Rango complex inh inconclusive, Rango release inh -29%, ELG1 repair inh 5.8µM*, Tb PGK inh inactive and Tb PFK inh 2%.
`COc1ccc2c(c1)CCCC21NC(=O)N(CC(=O)NCc2cccs2)C1=O` (stereo not given) gave Rango complex inh -1%, Rango release inh 19%, ELG1 repair inh -2%, Tb PGK inh -11% and Tb PFK inh -1%.
Screening O=C(CCS(=O)(=O)c1cccc2nonc12)Nc1ccc(Br)cc1 returned PKM2 act 4%, Rango complex inh 0%, Rango release inh -7%, ELG1 repair inh 0%, Tb PGK inh 5% and Tb PFK inh 2%.
Screening O=C(Nc1ccc(S(=O)(=O)N2CCCC2)cc1)c1cccs1 returned PKM2 act 0%, Rango complex inh 1%, Rango release inh 21%, ELG1 repair inh 7%, Tb PGK inh -7% and Tb PFK inh 0%.
`COC(=O)C1=C(C)NC(=S)NC1c1ccco1` (stereo not given) gave PKM2 act 5%, Rango complex inh -1%, Rango release inh -9%, ELG1 repair inh 10%, Tb PGK inh -9% and Tb PFK inh -2%.
Screening COc1ccc(NC(=O)COc2ccccc2Cc2ccccc2)cc1S(N)(=O)=O returned PKM2 act 9%, Rango complex inh -3%, Rango release inh 11%, ELG1 repair inh 6.5µM*, Tb PGK inh 3% and Tb PFK inh 2%.
For Cc1cc(C)nc(N/N=C2/CCCC/C2=C\c2ccccc2)n1 the results were PKM2 act -1%, Rango complex inh 3%, Rango release inh 5%, ELG1 repair inh 2.3µM*, Tb PGK inh 2% and Tb PFK inh 1%.
Screening CCN(CC)S(=O)(=O)c1ccc(OC)c(NC(=O)/C=C/c2ccco2)c1 returned PKM2 act 4%, Rango complex inh -5%, Rango release inh -7%, ELG1 repair inh 23µM*, Tb PGK inh -10% and Tb PFK inh inconclusive.
COc1ccc(C2=NOC(Cn3nc(-c4ccccc4)cc3C(=O)NCc3cccs3)C2)cc1 (stereo not given) was read as Rango complex inh 2%, Rango release inh 2%, ELG1 repair inh 12µM*, Tb PGK inh 0% and Tb PFK inh 9%.
`COc1ccc(N2CCN(C(=O)C3CCN(c4nc5ccc(C)cc5[nH]4)CC3)CC2)cc1` gave Tb PGK inh 3%.
Cc1ccc(S(=O)(=O)Nc2ccc(-c3nnc(SCC#N)n3C)cc2)cc1 was read as PKM2 act 20µM*, Rango complex inh 1%, Rango release inh 11%, ELG1 repair inh -11%, Tb PGK inh 5% and Tb PFK inh 6%.

Screening data: PubChem, National Center for Advancing Translational Sciences (NCATS)
